Assay results reported in PubChem BioAssay (EPA / NIEHS).
Records with an inconclusive call do not appear. Calls of active or inactive are those of the source. Rule for the calls, unless noted: active = hit-call score of the fitted dose curve at least 0.9, where 1 is the maximum; inactive = score below 0.9.

Experiments:
[1] = molecular target: Glucocorticoid receptor (Homo sapiens) (UniProt P04150); assay: ATG_GR_TRANS: Attagene TRANS-FACTORIAL HepG2 Assay for human Glucocorticoid Receptor (GR) (AID 2282978; active = hit-call score of the fitted dose curve at least 0.9, where 1 is the maximum;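 note: activators score as hits since higher reporter transcript over DMSO is fitted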); details: HepG2 Attagene TRANS GR reporter, mRNA transcription
In short: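 Multiplexed TRANS reporter system, HepG2; 24 h exposure; RNA → oligo(dT) RT → reporter-specific PCR → 6-FAM primer extension → HpaI cut → CE fluorescence. Gain-of-signal vs DMSO.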

[2] = molecular target: Oxysterols receptor LXR-beta (Homo sapiens) (UniProt P55055); assay: ATG_LXRb_TRANS: Attagene TRANS-FACTORIAL HepG2 Assay for human Liver X Receptor beta (LXRb) (AID 2282981; active = hit-call score of the fitted dose curve at least 0.9, where 1 is the maximum); details: HepG2 Attagene TRANS GAL4-LXRb reporter, mRNA
In short: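 After 24 h chemical treatment of transfected HepG2 cells carrying exogenous NR-Gal4 chimeras, reporter mRNA was quantified by fluorescent RT-PCR and capillary electrophoresis; activity taken as increase over DMSO controls.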

[3] = molecular target: Hepatocyte nuclear factor 4-alpha (Homo sapiens) (UniProt P41235); assay: ATG_HNF4a_TRANS: Attagene TRANS-FACTORIAL HepG2 Assay for human Hepatocyte Nuclear Factor 4 alpha (HNF4a) (AID 2282982; active = hit-call score of the fitted dose curve at least 0.9, where 1 is the maximum); details: HepG2 HNF4a transactivation reporter, mRNA readout
In short: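 Activity of an exogenous HNF4a–Gal4 fusion scored as induced GAL4-UAS reporter transcripts after 24 h chemical exposure of transfected human HepG2 cells. Read-out via RT-PCR with 6-FAM labelling and capillary electrophoresis; rise over DMSO baseline.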

[4] = ATG_M_06_TRANS: Attagene TRANS-FACTORIAL HepG2 Assay for M06 Transcription Factor (Internal Marker) (AID 2282983; active = hit-call score of the fitted dose curve at least 0.9, where 1 is the maximum;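 note: reporter transcript level by RT-PCR then capillary electrophoresis fluorescence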); details: HepG2 Attagene TRANS M06 internal marker reporter
In short: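 Multi-reporter-transfected HepG2, 24 h treatment; reporter transcripts quantified via RT-PCR, primer-extension labelling and CE. DMSO-normalized gain-of-signal fit.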

[5] = molecular target: Transcriptional activator Myb (Homo sapiens) (UniProt P10242); assay: ATG_Myb_CIS: Attagene CIS-FACTORIAL HepG2 Assay for human Myeloblastosis (Myb) Proto-Oncogene Transcription Factor (AID 2282986); details: HepG2 Attagene CIS-FACTORIAL Myb reporter transcription; actives raise or lower the signal
In short: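 Endogenous transcription factor activity at a Myb-responsive cis element is reported in human liver HepG2 cells after 24 h chemical treatment. Reporter mRNA is detected by RT-PCR and capillary electrophoresis fluorescence, with DMSO as baseline.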

[6] = molecular target: Nuclear respiratory factor 1 (Homo sapiens) (UniProt Q16656); assay: ATG_NRF1_CIS: Attagene CIS-FACTORIAL HepG2 Assay for human Nuclear Respiratory Factor 1 (NRF1) Orphan Gene (AID 2282987); details: HepG2 NRF1 cis-element reporter, Attagene multiplex; actives raise or lower the signal
In short: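 Human hepatoma HepG2 cells carrying transfected promoter-regulated reporter units were incubated with test chemicals for 24 h. Reporter transcripts were measured by RT-PCR plus capillary electrophoresis, and endpoints derived by bidirectional fitting with DMSO as baseline.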

[7] = ATG_NFI_CIS: Attagene CIS-FACTORIAL HepG2 Assay for human Nuclear Factor I (NFI) (AID 2282989); details: HepG2 cis-regulatory reporter, NFI response element transcription; actives raise or lower the signal
In short: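 After transient transfection of HepG2 with cis-promoter reporter constructs and 24 h dosing, RNA is reverse-transcribed, amplified, 6-FAM end-labelled and HpaI-digested before capillary analysis. Bidirectional curve fitting against DMSO.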

[8] = molecular target: Myc proto-oncogene protein (Homo sapiens) (UniProt P01106); assay: ATG_Myc_CIS: Attagene CIS-FACTORIAL HepG2 Assay for human Myelocytomatosis (Myc) Proto-Oncogene Transcription Factor (AID 2282990); details: HepG2, Attagene cis-reporter transcription factor activity; actives raise or lower the signal
In short: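 Cells of the HepG2 human liver line bear multiple cis-driven reporter transcription units. Reporter mRNA after 24 h exposure is reverse-transcribed, amplified, labelled and resolved by capillary electrophoresis, with gain- or loss-of-signal fitting relative to DMSO.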

[9] = ATG_NF_kB_CIS: Attagene CIS-FACTORIAL HepG2 Assay for human Nuclear Factor Kappa B (NF-kB) (AID 2282991); details: HepG2 Attagene cis-factorial NF-kB reporter mRNA; actives raise or lower the signal
In short: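 Multiplexed cis-reporter assay in transiently transfected HepG2. 24 h treatment; RNA isolated, RT-PCR, labelled fragments resolved by CE. DMSO baseline.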

[10] = ATG_NRF2_ARE_CIS: Attagene CIS-FACTORIAL HepG2 Assay for human Nuclear Factor Erythroid 2 Related Factor 2 (NFR2) response to Antioxidant Response Elements (ARE) (AID 2282992); details: HepG2 Attagene ARE/NRF2 reporter, transcription factor activity; actives raise or lower the signal
In short: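 Endogenous transcription factor activity in human liver HepG2 cells is tracked via a cis-element-driven reporter within a multiplexed set. mRNA induction is read by RT-PCR and capillary electrophoresis after 24 h, with DMSO as baseline.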

[11] = ATG_Oct_MLP_CIS: Attagene CIS-FACTORIAL HepG2 Assay for human Octamer-Binding Transcription Factor (Oct) (AID 2282993); details: HepG2 Attagene cis-factorial Oct reporter, mRNA; actives raise or lower the signal
In short: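 Cells of the HepG2 line express promoter-controlled reporter sequences whose mRNA levels, after 24 h treatment, are measured by RT-PCR and capillary electrophoresis. Increases and decreases are scored relative to DMSO.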

[12] = molecular target: Cellular tumor antigen p53 (Homo sapiens) (UniProt P04637); assay: ATG_p53_CIS: Attagene CIS-FACTORIAL HepG2 Assay for human p53 Transcription Factor (AID 2282994); details: HepG2 p53 cis-element reporter, Attagene mRNA; actives raise or lower the signal
In short: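 Steps: transfect HepG2 with multiplexed cis reporter constructs; dose chemicals 24 h; extract RNA, reverse-transcribe, PCR-amplify reporter sequences; FAM-label, HpaI-digest, resolve fragments by CE. Activity fitted both directions relative to DMSO.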

[13] = BSK_3C_TissueFactor: BioMAP Diversity Plus: 3C Assay for Tissue Factor Biomarker Activity (AID 2282997); details: BioMAP 3C HUVEC, tissue factor biomarker readout; actives raise or lower the signal
In short: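 In this endothelial system, HUVEC are treated for 24 h and Tissue Factor is assessed by ELISA, normalised to DMSO.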

[14] = BSK_3C_uPAR: BioMAP Diversity Plus: 3C Assay for Urokinase-type plasminogen activator receptor (uPAR) Biomarker Activity (AID 2282998); details: BioMAP 3C HUVEC, uPAR biomarker ELISA; actives raise or lower the signal
In short: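 Endothelial primary cells of human umbilical vein origin received test chemical; 24 h later uPAR was assayed by ELISA. Fitting was bidirectional, DMSO as negative control.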

[15] = BSK_3C_VCAM1: BioMAP Diversity Plus: 3C Assay for Vascular cell adhesion molecule 1 (VCAM1) Biomarker Activity (AID 2282999); details: BioMAP 3C HUVEC, VCAM1 ELISA, cytokine-stimulated; actives raise or lower the signal
In short: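 Activity fitted in both directions relative to DMSO, with ELISA measurement of the surface marker on primary HUVEC (3C) at 24 h post-treatment; parallel SRB staining (0.1% SRB, TCA-fixed, 560 nm) flagged overt cytotoxicity.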

[16] = molecular target: human Peroxisome Proliferator-activated Receptor alpha (PPARa), PPARA (gene 5465) (UniProt Q07869); assay: ATG_PPARa_TRANS: Attagene TRANS-FACTORIAL HepG2 Assay for human Peroxisome Proliferator-activated Receptor alpha (PPARa) (AID 2283001; active = hit-call score of the fitted dose curve at least 0.9, where 1 is the maximum;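 for AC50: potency for gain of reporter signal over DMSO so agonist or activator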)
In short: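 Reporter transcripts quantified by RT-PCR plus capillary electrophoresis after 24 h treatment, fitted upward relative to DMSO. Cells: human HepG2 transiently carrying multiple GAL4-UAS reporter units driven by NR-Gal4 chimeras.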

[17] = molecular target: Bile acid receptor (Homo sapiens) (UniProt Q96RI1); assay: ATG_FXR_TRANS: Attagene TRANS-FACTORIAL HepG2 Assay for Farnesoid X Receptor (FXR) (AID 2282979; active = hit-call score of the fitted dose curve at least 0.9, where 1 is the maximum;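 note: hits raise reporter mRNA above DMSO so AC50 marks FXR activation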); details: HepG2 Attagene TRANS FXR-GAL4 reporter transcription
In short: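 After 24 h chemical treatment of transfected HepG2 cells, GAL4-UAS reporter transcripts driven by an exogenous FXR-GAL4 fusion were measured by RT-PCR and capillary electrophoresis. Increases over DMSO were fitted.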

[18] = ATG_M_32_TRANS: Attagene TRANS-FACTORIAL HepG2 Assay for M32 Transcription Factor (Internal Marker) (AID 2282984; active = hit-call score of the fitted dose curve at least 0.9, where 1 is the maximum;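 note: transcript level of a background control reporter unit measured by RT-PCR and capillary electrophoresis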); details: HepG2 Attagene TRANS M32 internal marker reporter
In short: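 Internal background reporter in transfected HepG2: after 24 h chemical exposure, RNA reverse-transcribed, reporter cDNA amplified, fluorescently labelled and HpaI-cut, then sized by capillary electrophoresis. Gain of signal fitted against DMSO control.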

[19] = molecular target: Nuclear receptor subfamily 4 group A member 2 (Homo sapiens) (UniProt P43354); assay: ATG_NURR1_TRANS: Attagene TRANS-FACTORIAL HepG2 Assay for human Nuclear Receptor Related Protein 1 (NURR1) (AID 2282985; active = hit-call score of the fitted dose curve at least 0.9, where 1 is the maximum); details: HepG2 Attagene TRANS reporter, mRNA readout
In short: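 Reporter transcript induction, measured by RT-PCR with fluorescent labelling, HpaI digestion and capillary electrophoresis, after 24 hr dosing of human HepG2 cells transiently expressing an exogenous NR-Gal4 fusion with GAL4-UAS-driven reporters; DMSO as baseline.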

[20] = BSK_4H_Eotaxin3: BioMAP Diversity Plus: 4H Assay for Eotaxin 3 Biomarker Activity (AID 2283000); details: primary human endothelial cells (HUVEC); actives raise or lower the signal
In short: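 ELISA quantitation of CCL26 (Eotaxin-3) protein from chemically dosed human vascular endothelial cells at 24 h; increases and decreases both scored relative to DMSO-treated baseline.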

Measured: AC50

Hepatocyte nuclear factor 4-alpha (Homo sapiens), sequence (P41235 whole entry, looked up, the tested form may be a part): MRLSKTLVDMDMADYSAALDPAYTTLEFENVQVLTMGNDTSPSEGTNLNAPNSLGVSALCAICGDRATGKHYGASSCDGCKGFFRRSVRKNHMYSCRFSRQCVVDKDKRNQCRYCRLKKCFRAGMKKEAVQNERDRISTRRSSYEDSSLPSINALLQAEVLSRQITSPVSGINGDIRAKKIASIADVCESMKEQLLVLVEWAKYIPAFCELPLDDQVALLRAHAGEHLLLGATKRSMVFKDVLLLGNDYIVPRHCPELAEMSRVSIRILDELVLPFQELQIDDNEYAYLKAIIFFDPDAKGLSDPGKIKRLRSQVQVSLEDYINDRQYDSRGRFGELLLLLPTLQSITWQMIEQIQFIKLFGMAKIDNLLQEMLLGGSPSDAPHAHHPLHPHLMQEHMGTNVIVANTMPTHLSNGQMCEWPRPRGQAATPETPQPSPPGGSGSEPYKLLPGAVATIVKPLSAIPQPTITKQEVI
Nuclear receptor subfamily 4 group A member 2 (Homo sapiens), sequence (P43354 whole entry, looked up, the tested form may be a part): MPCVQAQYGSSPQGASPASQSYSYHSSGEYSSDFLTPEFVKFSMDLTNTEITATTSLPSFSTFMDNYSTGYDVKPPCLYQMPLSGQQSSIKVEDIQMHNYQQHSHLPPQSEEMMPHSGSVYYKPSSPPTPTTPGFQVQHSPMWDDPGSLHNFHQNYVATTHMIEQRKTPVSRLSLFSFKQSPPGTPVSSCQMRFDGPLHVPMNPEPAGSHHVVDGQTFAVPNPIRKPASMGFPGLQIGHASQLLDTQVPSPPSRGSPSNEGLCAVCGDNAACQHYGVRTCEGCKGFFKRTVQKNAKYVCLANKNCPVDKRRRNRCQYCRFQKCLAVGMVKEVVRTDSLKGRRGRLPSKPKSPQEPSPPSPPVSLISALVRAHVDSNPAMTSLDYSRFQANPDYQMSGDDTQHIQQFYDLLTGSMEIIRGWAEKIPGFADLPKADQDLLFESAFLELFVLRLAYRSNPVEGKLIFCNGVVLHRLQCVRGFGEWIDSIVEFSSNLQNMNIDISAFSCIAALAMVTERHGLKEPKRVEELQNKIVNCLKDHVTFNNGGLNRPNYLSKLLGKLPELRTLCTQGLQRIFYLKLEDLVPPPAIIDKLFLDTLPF
human Peroxisome Proliferator-activated Receptor alpha (PPARa), PPARA (gene 5465), sequence (Q07869 whole entry, looked up, the tested form may be a part): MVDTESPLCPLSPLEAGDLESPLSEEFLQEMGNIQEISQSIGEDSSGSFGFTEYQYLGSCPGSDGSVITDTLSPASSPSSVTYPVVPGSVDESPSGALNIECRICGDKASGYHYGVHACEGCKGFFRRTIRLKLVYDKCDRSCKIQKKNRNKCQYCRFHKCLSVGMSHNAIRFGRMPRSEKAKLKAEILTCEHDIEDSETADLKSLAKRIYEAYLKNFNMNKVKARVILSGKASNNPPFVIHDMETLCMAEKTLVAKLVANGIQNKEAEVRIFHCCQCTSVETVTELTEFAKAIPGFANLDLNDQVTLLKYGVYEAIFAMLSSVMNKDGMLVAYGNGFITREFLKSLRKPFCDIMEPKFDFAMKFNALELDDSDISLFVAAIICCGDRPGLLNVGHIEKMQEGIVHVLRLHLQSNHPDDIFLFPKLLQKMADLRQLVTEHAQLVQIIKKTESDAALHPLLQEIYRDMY
Cellular tumor antigen p53 (Homo sapiens), sequence (P04637 whole entry, looked up, the tested form may be a part): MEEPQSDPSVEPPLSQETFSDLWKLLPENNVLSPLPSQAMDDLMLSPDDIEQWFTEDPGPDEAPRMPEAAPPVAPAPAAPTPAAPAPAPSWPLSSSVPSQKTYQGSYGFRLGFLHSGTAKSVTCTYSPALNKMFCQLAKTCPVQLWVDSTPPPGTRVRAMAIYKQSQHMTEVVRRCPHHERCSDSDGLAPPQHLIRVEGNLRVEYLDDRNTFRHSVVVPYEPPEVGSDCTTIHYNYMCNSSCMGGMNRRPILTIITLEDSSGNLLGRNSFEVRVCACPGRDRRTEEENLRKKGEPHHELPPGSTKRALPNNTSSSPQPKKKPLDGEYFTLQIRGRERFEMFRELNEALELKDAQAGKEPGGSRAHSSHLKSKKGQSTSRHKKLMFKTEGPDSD
Bile acid receptor (Homo sapiens), sequence (Q96RI1 whole entry, looked up, the tested form may be a part): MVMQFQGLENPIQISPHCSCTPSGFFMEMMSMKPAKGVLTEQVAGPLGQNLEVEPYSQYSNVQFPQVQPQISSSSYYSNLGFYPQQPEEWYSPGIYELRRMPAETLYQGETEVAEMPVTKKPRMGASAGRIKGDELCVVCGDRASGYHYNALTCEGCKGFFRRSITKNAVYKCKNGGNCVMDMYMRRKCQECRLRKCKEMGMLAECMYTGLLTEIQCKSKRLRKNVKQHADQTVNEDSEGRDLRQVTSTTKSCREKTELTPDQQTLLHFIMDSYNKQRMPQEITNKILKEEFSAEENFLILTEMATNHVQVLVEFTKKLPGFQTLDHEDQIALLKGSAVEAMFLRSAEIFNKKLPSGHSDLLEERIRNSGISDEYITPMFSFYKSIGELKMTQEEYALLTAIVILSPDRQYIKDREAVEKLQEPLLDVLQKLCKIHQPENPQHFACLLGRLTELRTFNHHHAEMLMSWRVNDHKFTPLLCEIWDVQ
Transcriptional activator Myb (Homo sapiens), sequence (P10242 whole entry, looked up): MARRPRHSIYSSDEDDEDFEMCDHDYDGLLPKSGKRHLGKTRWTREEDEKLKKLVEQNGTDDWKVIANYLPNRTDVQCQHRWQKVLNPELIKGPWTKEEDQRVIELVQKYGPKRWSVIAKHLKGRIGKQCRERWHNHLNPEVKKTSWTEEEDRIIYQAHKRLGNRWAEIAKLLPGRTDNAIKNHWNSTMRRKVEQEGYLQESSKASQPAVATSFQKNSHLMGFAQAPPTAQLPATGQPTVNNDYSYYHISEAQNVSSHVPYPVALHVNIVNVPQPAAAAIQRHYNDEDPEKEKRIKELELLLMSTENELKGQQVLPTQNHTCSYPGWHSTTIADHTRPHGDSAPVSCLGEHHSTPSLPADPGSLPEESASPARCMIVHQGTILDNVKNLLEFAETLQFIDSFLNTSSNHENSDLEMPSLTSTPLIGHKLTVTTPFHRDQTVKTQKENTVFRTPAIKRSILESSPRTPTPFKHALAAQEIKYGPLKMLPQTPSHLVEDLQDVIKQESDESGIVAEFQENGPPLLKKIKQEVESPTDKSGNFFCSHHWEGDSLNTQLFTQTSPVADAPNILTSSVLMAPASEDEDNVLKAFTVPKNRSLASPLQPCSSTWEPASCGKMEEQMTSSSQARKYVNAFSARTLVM
Glucocorticoid receptor (Homo sapiens), sequence (P04150 whole entry, looked up): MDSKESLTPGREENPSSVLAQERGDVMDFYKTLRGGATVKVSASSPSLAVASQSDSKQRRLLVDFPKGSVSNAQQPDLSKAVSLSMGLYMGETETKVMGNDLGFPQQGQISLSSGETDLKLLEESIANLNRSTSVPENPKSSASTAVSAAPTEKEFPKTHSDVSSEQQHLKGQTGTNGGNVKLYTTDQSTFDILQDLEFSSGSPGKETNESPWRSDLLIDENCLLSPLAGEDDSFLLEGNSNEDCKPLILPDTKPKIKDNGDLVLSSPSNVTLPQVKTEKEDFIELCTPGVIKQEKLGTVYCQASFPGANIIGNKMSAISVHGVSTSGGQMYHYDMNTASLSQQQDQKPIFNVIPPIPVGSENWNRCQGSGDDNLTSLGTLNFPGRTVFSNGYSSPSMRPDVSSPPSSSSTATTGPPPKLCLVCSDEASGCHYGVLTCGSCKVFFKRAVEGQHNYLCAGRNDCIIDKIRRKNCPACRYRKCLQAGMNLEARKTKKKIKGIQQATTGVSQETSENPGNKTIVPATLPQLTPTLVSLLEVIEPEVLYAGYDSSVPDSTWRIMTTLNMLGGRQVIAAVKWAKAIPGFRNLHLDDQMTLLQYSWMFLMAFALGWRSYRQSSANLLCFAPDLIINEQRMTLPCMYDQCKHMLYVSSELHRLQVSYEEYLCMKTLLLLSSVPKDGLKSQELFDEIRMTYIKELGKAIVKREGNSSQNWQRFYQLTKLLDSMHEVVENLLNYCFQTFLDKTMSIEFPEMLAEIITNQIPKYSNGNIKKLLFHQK
Myc proto-oncogene protein (Homo sapiens), sequence (P01106 whole entry, looked up): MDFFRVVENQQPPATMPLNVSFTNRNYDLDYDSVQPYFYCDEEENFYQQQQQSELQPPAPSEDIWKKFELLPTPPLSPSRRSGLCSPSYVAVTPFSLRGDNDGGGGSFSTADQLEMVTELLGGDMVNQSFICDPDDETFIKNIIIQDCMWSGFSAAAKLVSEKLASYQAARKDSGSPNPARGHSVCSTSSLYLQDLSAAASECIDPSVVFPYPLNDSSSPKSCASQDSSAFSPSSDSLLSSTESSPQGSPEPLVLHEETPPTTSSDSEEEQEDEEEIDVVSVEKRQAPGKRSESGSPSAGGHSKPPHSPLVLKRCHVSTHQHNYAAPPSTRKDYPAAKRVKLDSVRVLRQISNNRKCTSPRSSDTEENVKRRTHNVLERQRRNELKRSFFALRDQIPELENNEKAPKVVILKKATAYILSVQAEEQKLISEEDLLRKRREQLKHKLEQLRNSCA
Oxysterols receptor LXR-beta (Homo sapiens), sequence (P55055 whole entry, looked up, the tested form may be a part): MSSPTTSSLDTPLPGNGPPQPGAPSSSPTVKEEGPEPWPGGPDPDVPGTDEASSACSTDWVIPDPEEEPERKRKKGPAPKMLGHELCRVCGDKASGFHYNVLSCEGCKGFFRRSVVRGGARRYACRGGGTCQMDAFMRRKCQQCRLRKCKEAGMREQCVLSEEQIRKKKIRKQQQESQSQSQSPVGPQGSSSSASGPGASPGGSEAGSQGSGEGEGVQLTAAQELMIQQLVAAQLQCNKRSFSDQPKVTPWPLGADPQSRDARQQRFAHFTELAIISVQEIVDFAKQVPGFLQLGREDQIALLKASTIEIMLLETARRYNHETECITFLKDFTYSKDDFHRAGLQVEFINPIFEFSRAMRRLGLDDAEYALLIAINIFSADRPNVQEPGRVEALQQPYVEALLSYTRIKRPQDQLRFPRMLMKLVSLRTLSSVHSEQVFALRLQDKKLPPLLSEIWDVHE

Cn1cnc([N+](=O)[O-])c1Sc1ncnc2nc[nH]c12
active: [10] 29.5 µM | [16] 26.4 µM
not listed: [17] | [18] | [19] | [20]
inactive: all other assays above

Cc1[nH]cnc1C[C@H]1CCc2c(C)c3ccccc3n2C1=O
active: [6] 13.1 µM | [11] 21 µM | [12] 7.45 µM | [14] 27.4 µM
not listed: [3] | [9] | [20]
inactive: all other assays above

CC(C)(O)c1coc(S(=O)(=O)NC(=O)Nc2c3c(cc4c2CCC4)CCC3)c1
not listed: [3] | [4] | [12] | [16] | [17] | [20]
inactive: all other assays above

COc1ccc2sc(C(=O)Nc3nnn[nH]3)c(OC(C)C)c2c1
active: [10] 70.2 µM | [11] 155 µM | [13] 22.5 µM | [14] 5.51 µM | [15] 23.7 µM | [20] 23.3 µM
not listed: [2] | [3] | [9] | [12]
inactive: all other assays above

Oc1ccc2c(c1)-c1ccccc1C2
active: [7] 37.9 µM | [8] 63.1 µM | [10] 2.77 µM | [11] 32.6 µM | [13] 0.791 µM | [14] 14.4 µM
not listed: [2] | [9] | [19] | [20]
inactive: all other assays above

CCOc1cccc(-n2cc(C(=O)N3CCN(c4cc(C(=O)O)c5ccccc5c4)CC3)nc2-c2ccc(C)cc2)c1
inactive: [1] | [17] | [4] | [18] | [7] | [8] | [9]
active: [19] 45 µM | [5] 152 µM | [6] 22.7 µM | [10] 8.42 µM | [11] 25.4 µM | [13] 28.7 µM | [14] 13.9 µM | [15] 27.9 µM

CC(=O)c1ccc2c(c1)[C@H](NC(=O)c1ccc(F)cc1)[C@@H](O)C(C)(C)O2
not listed: [3] | [4] | [9] | [12] | [17] | [19] | [20]
inactive: all other assays above

CC[C@H]1CC[C@H](NCc2cc3c(cc2OC)[C@H]2C[C@H]2C(=O)N3C)[C@H](c2ccccc2)N1
active: [7] 46.5 µM | [9] 45.2 µM | [11] 64.3 µM
not listed: [12] | [17] | [18]
inactive: all other assays above

COc1ccc(/C=C/S(=O)(=O)NC(=O)c2ccc(C)cc2Cl)cc1
not listed: [3] | [4] | [15] | [17] | [19] | [20]
inactive: all other assays above

C1=CCCC=CCCC=CCC1
active: [10] 159 µM
not listed: [2] | [3] | [12] | [16] | [18] | [19]
inactive: all other assays above

CN(C)c1ccc(N=NS(=O)(=O)O)cc1
active: [10] 54 µM | [11] 130 µM | [13] 5.79 µM | [15] 6.47 µM
not listed: [3] | [9] | [16] | [17] | [18] | [19]
inactive: all other assays above

CC[C@H](C)C(=O)O[C@H]1C[C@@H](C)C=C2C=C[C@H](C)[C@H](CC[C@@H]3C[C@@H](O)CC(=O)O3)[C@H]21
active: [10] 33.4 µM | [11] 6.78 µM | [13] 31 µM | [14] 18.3 µM | [15] 33.7 µM | [20] 31.5 µM
not listed: [2]
inactive: all other assays above

CCCCC(CC)COC(=O)CCCCCCCCC(=O)OCC(CC)CCCC (stereo not given)
not listed: [4] | [9] | [12] | [17] | [20]
inactive: all other assays above

CCCCC(CC)COC(=O)c1ccc(C(=O)OCC(CC)CCCC)cc1 (stereo not given)
inactive: [17] | [3] | [4] | [5] | [6] | [7] | [8] | [10] | [11] | [13] | [14]

CC(C)CCO
not listed: [1] | [12] | [17] | [19]
inactive: all other assays above

CC(O)CN(CCN(CC(C)O)CC(C)O)CC(C)O (stereo not given)
not listed: [2] | [3] | [4] | [12] | [16] | [17] | [18]
inactive: all other assays above
